This is part of a sample that, as a whole, favours compounds with a hit. Of some 83,000 tested, about 20% had one in any assay.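 Assay: single dose, 48 h. Readout: percent growth (0 = no net growth; negative = cell death). Active: <10.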 The source made the active and inactive calls.
test system: NCI-H522 lung; test: NCI-60 one-dose screen, 48 h (100 = growth as untreated, 0 = no growth, -100 = all killed); settings: 10 µM unless noted

SMILES | growth
Cn1ccnc1C(=O)/C=C/c1ccc(CC(=O)Nc2ccccc2)cc1 | 12.8% (inactive)
CC(C)CSc1nc(N)nc2c1ncn2C1OC(CO)C(O)C1O (configuration not stated) | 92.6% (inactive)
Cc1cc(N[C@@H]2CCC[C@H](Nc3ccnc4cc(Cl)ccc34)C2)nc(N2CCCCCC2)n1 | -61.5% (active)
CC(C)(CCCN=C(N)Nc1ccc(Cl)cc1)c1ccc(F)cc1 | 62% (inactive)
COc1ccc(-c2nc(SCC(=O)Nc3ccc(C(=O)/C=C/c4ccc(Cl)cc4)cc3)[nH]c(=O)c2C#N)cc1 | 77.4% (inactive)
FC(F)(F)Oc1ccc2nc3nc4ccc[nH]c4cc3c2c1 | 75.3% (inactive)
CCOC(=O)C(C)(C#N)C1C=CCCC1 (configuration not stated) | 104% (inactive)
O=C1/C(=C/c2ccc(OCCCOc3ccc(Cl)cc3)cc2)N=C2SCCCN12 | 34.6% (inactive)
COc1cc(-c2nn(-c3ccc(C)cc3)cc2C(=O)O)ccc1O | 79.5% (inactive)
CC(=O)c1cc2c(N)c(C(=O)Nc3cccc(F)c3C)sc2nc1C | 82.1% (inactive)
COc1ccc(C2C(C#N)=C(N)Oc3n[nH]c(-c4cccs4)c32)cc1I (configuration not stated) | 83.2% (inactive)
CC(=O)c1cc(C(=O)c2ccc3c(c2)Sc2ccccc2N3)n2ccccc12 | -28.9% (active)
CCOC(=O)c1c(C(=O)OCC)c2cc(-c3ccn4c(C(=O)c5ccccc5)c(C(=O)OCC)c(C(=O)OCC)c4c3)ccn2c1C(=O)c1ccccc1 | 75.6% (inactive)
Cc1cc(N2CCCC2)nc(NC2CCCC(Nc3ccnc4cc(Cl)ccc34)C2)n1 (configuration not stated) | -76.3% (active)
COc1ccc2c(c1)CC/C(=C\c1cncc(Br)c1)C2=O | 55.7% (inactive)
CCc1nc(N)nc(N)c1C#CC(C)c1ccc(-c2ccncc2)cc1Cl (configuration not stated) | -9.46% (active)
CC(=O)O[C@H]1C(=O)[C@@]2(C)[C@H]([C@H](OC(=O)c3ccccc3)[C@]3(O)C[C@H](OC(=O)[C@H](OC(=O)CCC(=O)OC4CCC(S/N=C(N)/N=C(\N)N(C)C)CC4)[C@@H](NC(=O)c4ccccc4)c4ccccc4)C(C)=C1C3(C)C)[C@]1(OC(C)=O)CO[C@@H]1C[C@@H]2O (some centres not stated) | -25.7% (active)
CCNC(=O)Oc1ccc(/C(=C(\C)c2ccc(Cl)cc2)c2ccc(OCCN3CCCCC3)cc2)cc1 | 80% (inactive)
CCOc1ccc(C(C)=O)cc1NC(=O)c1cccc(-c2nnn(CC)n2)c1 | -38.3% (active)
CC/C=C\C[C@H]1C/C=C2/C(=O)C=C[C@H]2C/C=C\CCCC(=O)O1 | -17.7% (active)
COc1cccc2c1C(=O)c1c(O)c3c(c(O)c1C2=O)C[C@](O)(C(=O)CO)C[C@H]3O[C@@H]1C[C@@H](NC(=O)CCCCCN(C)C2(c3ccc(F)cc3)CC3CCC2C3)[C@H](O)[C@@H](C)O1 (some centres not stated) | -83.1% (active)
O=C(CN1CCCCC1)Nc1ccc2oc(=O)ccc2c1 | 84.6% (inactive)
COc1cc(C)c(C2C(C#N)=C(N)Oc3n[nH]c(-c4cccs4)c32)cc1C(C)C (configuration not stated) | 91.2% (inactive)
CCNC(=O)Oc1ccc(/C(=C(\C)c2ccc(Cl)cc2)c2ccc(OCCN(CC)CC)cc2)cc1 | 55.4% (inactive)

test system: A549/ATCC NSCLC; test: as above; settings: 10 µM unless noted

SMILES | growth
CCOC(=O)c1cc(C(=O)c2ccc(O)c(O)c2)n2ccc(-c3ccn4c(C(=O)c5ccc(O)c(O)c5)cc(C(=O)OCC)c4c3)cc12 | 92.3% (inactive)
CC1C(/C=N/Nc2ccccc2)C(C#N)(C#N)C1(C#N)C#N (configuration not stated) | 85.1% (inactive)
O=C(/C=C/c1ccc(C(F)(F)F)cc1)Nc1ccc(C=C2c3ccccc3C(=O)c3ccccc32)cc1 | 44.6% (inactive)
CC/C=C\C[C@H](O)C/C=C1/C(=O)C=C[C@@]1(C)C/C=C\CCCC(=O)OC | 88.6% (inactive)
COc1cc(-c2nn(-c3ccc(C(=O)O)cc3)cc2C(=O)O)ccc1O | 78.2% (inactive)
COc1ccc(O)c(N=Nc2nccs2)c1 | 91.1% (inactive)
NCCNc1nc(Nc2ccc(-c3nc4ccccc4[nH]3)cc2)c2cn[nH]c2n1 | 101% (inactive)
COc1cc(-c2nn(-c3ccc(Br)cc3)cc2C(=O)O)ccc1O | 105% (inactive)
OCCN1CCN(c2nc(Nc3ccc(-c4nc5ccccc5[nH]4)cc3)c3cn[nH]c3n2)CC1 | -91.9% (active)
O=c1oc2c(C(F)(F)F)cccc2cc1-c1csc(Nc2ccc(OCCF)cc2)n1 | 18.1% (inactive)
N#Cc1nnn(-c2ccc(S(N)(=O)=O)cc2)c1NC(=O)CCl | 92.9% (inactive)
C=C1C(=O)O[C@H]2[C@H]1CC/C(C=Nc1ccc(C(F)(F)F)cc1N)=C\CC[C@@]1(C)O[C@@H]21 | 59.7% (inactive)
CSc1ccc(-c2ccccc(=O)c2O)cc1 | 11.5% (inactive)
Clc1ccc2c(NCCNc3nc(N4CCCCC4)nc4ccccc34)ccnc2c1 | 0.13% (active)
Cn1ccnc1C(=O)/C=C/c1ccc(CC(=O)Nc2ccccc2)cc1 | 5.36% (active)
CC(C)CSc1nc(N)nc2c1ncn2C1OC(CO)C(O)C1O (configuration not stated) | 102% (inactive)
Cc1cc(N[C@@H]2CCC[C@H](Nc3ccnc4cc(Cl)ccc34)C2)nc(N2CCCCCC2)n1 | -48.9% (active)
CC(C)(CCCN=C(N)Nc1ccc(Cl)cc1)c1ccc(F)cc1 | 79.6% (inactive)
COc1ccc(-c2nc(SCC(=O)Nc3ccc(C(=O)/C=C/c4ccc(Cl)cc4)cc3)[nH]c(=O)c2C#N)cc1 | 101% (inactive)

SMILES | growth
FC(F)(F)Oc1ccc2nc3nc4ccc[nH]c4cc3c2c1 | 64.5% (inactive)
CCOC(=O)C(C)(C#N)C1C=CCCC1 (configuration not stated) | 92.5% (inactive)
O=C1/C(=C/c2ccc(OCCCOc3ccc(Cl)cc3)cc2)N=C2SCCCN12 | 73.4% (inactive)
COc1cc(-c2nn(-c3ccc(C)cc3)cc2C(=O)O)ccc1O | 107% (inactive)
CC(=O)c1cc2c(N)c(C(=O)Nc3cccc(F)c3C)sc2nc1C | 56.5% (inactive)
COc1ccc(C2C(C#N)=C(N)Oc3n[nH]c(-c4cccs4)c32)cc1I (configuration not stated) | 87.1% (inactive)
CC(=O)c1cc(C(=O)c2ccc3c(c2)Sc2ccccc2N3)n2ccccc12 | 10.8% (inactive)
CCOC(=O)c1c(C(=O)OCC)c2cc(-c3ccn4c(C(=O)c5ccccc5)c(C(=O)OCC)c(C(=O)OCC)c4c3)ccn2c1C(=O)c1ccccc1 | 91.5% (inactive)
Cc1cc(N2CCCC2)nc(NC2CCCC(Nc3ccnc4cc(Cl)ccc34)C2)n1 (configuration not stated) | -88.6% (active)
COc1ccc2c(c1)CC/C(=C\c1cncc(Br)c1)C2=O | 95.3% (inactive)
CCc1nc(N)nc(N)c1C#CC(C)c1ccc(-c2ccncc2)cc1Cl (configuration not stated) | 9.61% (active)
CC(=O)O[C@H]1C(=O)[C@@]2(C)[C@H]([C@H](OC(=O)c3ccccc3)[C@]3(O)C[C@H](OC(=O)[C@H](OC(=O)CCC(=O)OC4CCC(S/N=C(N)/N=C(\N)N(C)C)CC4)[C@@H](NC(=O)c4ccccc4)c4ccccc4)C(C)=C1C3(C)C)[C@]1(OC(C)=O)CO[C@@H]1C[C@@H]2O (some centres not stated) | 28.5% (inactive)
CCNC(=O)Oc1ccc(/C(=C(\C)c2ccc(Cl)cc2)c2ccc(OCCN3CCCCC3)cc2)cc1 | 46.1% (inactive)
CCOc1ccc(C(C)=O)cc1NC(=O)c1cccc(-c2nnn(CC)n2)c1 | 45% (inactive)
CC/C=C\C[C@H]1C/C=C2/C(=O)C=C[C@H]2C/C=C\CCCC(=O)O1 | 29.5% (inactive)
COc1cccc2c1C(=O)c1c(O)c3c(c(O)c1C2=O)C[C@](O)(C(=O)CO)C[C@H]3O[C@@H]1C[C@@H](NC(=O)CCCCCN(C)C2(c3ccc(F)cc3)CC3CCC2C3)[C@H](O)[C@@H](C)O1 (some centres not stated) | 19.7% (inactive)
O=C(CN1CCCCC1)Nc1ccc2oc(=O)ccc2c1 | 100% (inactive)
COc1cc(C)c(C2C(C#N)=C(N)Oc3n[nH]c(-c4cccs4)c32)cc1C(C)C (configuration not stated) | 86.7% (inactive)
CCNC(=O)Oc1ccc(/C(=C(\C)c2ccc(Cl)cc2)c2ccc(OCCN(CC)CC)cc2)cc1 | 45.8% (inactive)
